Assay outcomes from PubChem BioAssay.
Granule exo inh: lytic granule exocytosis inhibition; 360,000 compounds, 0.66% hits; inhibition, % at 10 µM; TALL-104 LAMP-1 surface exposure, flow cytometry; cells stimulated with thapsigargin and PMA; AID 651702;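 active means inhibition above about 55%, limit read from the data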
ABHD5-PLIN5 inh: ABHD5-PLIN5 protein interaction inhibition; Split G. princeps luciferase complementation, luminescence, 4 h; 360,000 compounds, 0.78% hits; inhibition, % at 4 µM;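 active means inhibition above the mean inhibition across every tested compound plus 3 SD, cut at about 22% in these data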;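 further: 0% = DMSO only wells and the 100% control is not disclosed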
Target sequence (Q00G26 whole entry, looked up): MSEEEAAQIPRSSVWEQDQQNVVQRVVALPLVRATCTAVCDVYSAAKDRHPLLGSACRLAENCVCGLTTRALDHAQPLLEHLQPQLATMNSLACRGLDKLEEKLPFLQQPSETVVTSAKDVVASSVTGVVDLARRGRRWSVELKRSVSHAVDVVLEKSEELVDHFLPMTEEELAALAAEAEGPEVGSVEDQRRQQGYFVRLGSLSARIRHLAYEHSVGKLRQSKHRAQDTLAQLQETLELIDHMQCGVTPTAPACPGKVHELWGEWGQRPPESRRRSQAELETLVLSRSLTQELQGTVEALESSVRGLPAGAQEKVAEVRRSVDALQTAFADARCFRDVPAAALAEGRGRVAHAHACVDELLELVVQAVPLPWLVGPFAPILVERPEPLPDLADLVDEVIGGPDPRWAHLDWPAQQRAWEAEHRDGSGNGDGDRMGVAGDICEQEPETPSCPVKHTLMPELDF
Target sequence (Q8WTS1 whole entry, looked up): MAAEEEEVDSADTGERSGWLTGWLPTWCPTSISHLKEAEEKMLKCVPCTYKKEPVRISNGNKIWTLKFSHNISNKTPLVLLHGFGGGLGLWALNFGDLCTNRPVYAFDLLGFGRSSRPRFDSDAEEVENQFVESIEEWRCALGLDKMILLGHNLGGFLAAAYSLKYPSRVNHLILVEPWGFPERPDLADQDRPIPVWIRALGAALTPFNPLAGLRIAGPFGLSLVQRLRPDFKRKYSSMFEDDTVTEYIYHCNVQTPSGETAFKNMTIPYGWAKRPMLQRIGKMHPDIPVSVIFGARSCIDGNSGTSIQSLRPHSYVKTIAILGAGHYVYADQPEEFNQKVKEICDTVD
Rce1 inhib: yeast Ras-converting enzyme inhibition; calls only; yeast membranes, quenched prenylated peptide cleavage fluorescence; 290,000 compounds, 0.27% hits; Q03530;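 active means fall in fluorescence gain of 50% or more versus controls, with final raw signal at or below 3038400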;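 further: plate controls were neutral control wells for no effect and wells lacking membranes for full effect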
PfM18AAP inh: blocks P. falciparum M18 aspartyl aminopeptidase. recombinant PfM18AAP, H-Glu-NHMec fluorogenic cleavage. inhibition, % at 7.35 µM. 290,000 compounds, 1.2% hits. AID 1822;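 active means inhibition above the campaign mean inhibition over all tested compounds plus 3 SD, cut at about 28% in these data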;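 further: 0% = plate median of test compound wells and 100% = 2 mM ZnCl2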
Platelet DG rel: platelet dense granule release activity; human platelet-rich plasma, SFLLRN dense granule ATP release, luminescence; inhibition, %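 (compounds screened at 7.5 µM in platelet-rich plasma)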; 300,000 compounds, 0.22% hits; AID 1663;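 active means mean replicate score, as percent of positive control, at or above 50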
Numbers without * were called inactive; i = inactive; · = no result given; + = active, no number. This is a sample that favours compounds with a hit; in the whole collection about 2.6% have one here.

SMILES | Granule exo inh | ABHD5-PLIN5 inh | Rce1 inhib | PfM18AAP inh | Platelet DG rel
Cc1ccc(NC(=S)Nc2cccc3cnccc23)cc1C | 55.8* | -32.5 | · | 7.5 | 2.7
O=C(O)CCCN1C(=O)/C(=C/C=C/c2ccco2)SC1=S | -4.4 | 17.1 | i | 26.4 | -10.0
COCCn1c(SCC(=O)Nc2ccc(NC(=O)c3ccco3)c(OC)c2)nc2ccccc2c1=O | 94.1* | 8.3 | i | -8.9 | 9.7
COc1cc(C(=O)NCCC(=O)NCCN2CCOCC2)cc(OC)c1OC | -1.5 | 0.4 | i | -3.7 | -0.2
CCNc1ccccc(C(=O)/C=C/c2ccc3c(c2)OCO3)c1=O | 2.8 | 21.1 | i | 11.2 | 4.2
O=C(O)c1cccc(-n2c(O)c(C=C3N=c4ccccc4=N3)sc2=S)c1 | 48.3 | -12.6 | i | 30.9* | 0.0
CCC/C=N/Nc1nc2ccccc2s1 | -1.7 | -11.8 | i | 35.3* | -13.6
CCCc1nc2sc3ccccc3c(=O)c2c(=O)n1Cc1ccccc1 | -5.6 | -9.9 | · | · | ·
CCCCC12CN3CCN(CC(C3)/C1=N\NC(=O)c1ccccc1N)C2 | -1.7 | -5.3 | i | -12.1 | 1.4
C#CCOCCOCCOCCNc1nc(N2CCN(C(=O)CCCCCCCCCCNC(=O)Cn3cc(CCCCCN)nn3)CC2)nc(N2CCN(C(=O)CCCCCCCCCCNC(=O)[C@H]([C@@H](C)CC)n3cc(CCCCCN)nn3)CC2)n1 | -0.4 | 33.7* | · | · | ·
COc1cc2c(cc1OC)-c1cc(NC3CCCCCCC3)nc(=O)n1CC2 | -3.0 | 2.2 | i | 8.6 | 135.4*
CCOC(=O)NN1C(=O)c2ccccc2NC1c1ccccn1 (configuration not stated) | -2.8 | 2.0 | i | 29.7* | 2.0
Cc1ccnc2nc(C(=O)OCC(=O)c3ccc(Cl)cc3)nn12 | 3.1 | 11.8 | · | · | ·
CCN(CC)c1ccc(C=Nc2cccnc2Cl)c(O)c1 | -1.3 | 3.4 | i | 31.3* | 1.9
COc1ccc2c(c1)CC/C(=C/c1ccccn1)C2=O | 18.6 | 19.3 | i | -7.1 | 8.0
COc1ccc(C2=Nn3c(nnc3-c3ccco3)SC2)cc1 | 2.4 | 0.3 | i | -3.8 | -0.3
O=C(Nc1ccc(Cl)cc1)NC1CCCC1Cc1ccco1 (configuration not stated) | 7.6 | 49.3* | i | -8.7 | -2.8
CCOc1ccc(N=c2scc(-c3ccccc3)n2CCO)cc1 | -0.8 | -6.9 | i | 18.8 | 3.4
COc1ccc(Oc2nc(-c3ccncc3)nc3ccccc23)cc1 | 4.8 | -0.7 | i | -4.6 | -3.8
O=C1NN(c2ccccc2)C(=O)/C1=C\c1ccc2c(c1)OCO2 | -2.5 | -6.6 | i | 29.0* | -3.1
Cc1ccc(N=Nc2c(=O)[nH]n3c(C)cc(C)nc23)cc1 | -1.8 | 6.4 | i | 2.2 | 5.0
O=C(/C=C/c1ccc(-c2ccccc2)o1)c1ccccc1 | 77.7* | 11.5 | i | -20.9 | 3.4
N#C/C(=C\c1ccc2c(c1)OCO2)C(N)=S | 2.5 | -17.6 | i | 31.5* | 1.2
CC/C(C)=N\N=C\c1c(O)n(CC)c2cc(C3=NNC(=O)CC3)ccc12 | -1.7 | -11.2 | i | 6.6 | 75.4*
S=c1[nH]nc(-c2ccncc2)n1/N=C/C=C/c1ccco1 | -0.4 | 2.9 | i | 30.9* | 1.7
SMILES | Granule exo inh | ABHD5-PLIN5 inh | Rce1 inhib | PfM18AAP inh | Platelet DG rel
COC(=O)c1c(NC(=O)C(C)C)sc2c1C(C(=O)OC)CC2 (configuration not stated) | -1.2 | 0.1 | i | -5.0 | 1.5
C#CCOCCOCCOCCNc1nc(N2CCN(C(=O)CCCCCCCCCCNC(=O)[C@H](CCCCN)n3cc(C)nn3)CC2)nc(N2CCN(C(=O)CCCCCCCCCCNC(=O)[C@@H]([C@H](C)CC)n3cc(CCCCCN)nn3)CC2)n1 | -4.9 | 45.0* | · | · | ·
O=C(Nc1ccccc1N1CCCCC1)c1ccc(-c2cccc(Cl)c2)o1 | 5.2 | 2.6 | i | -3.4 | -12.2
COc1cc(C(=O)Nc2ccncc2)c([N+](=O)[O-])cc1OC | 1.5 | -5.8 | i | 19.0 | 7.2
Cc1ccc2oc(C(=O)N(Cc3nccn3C)C(C)C)c(C)c2c1 | -2.2 | -3.2 | i | 2.8 | 0.0
CN1C(=O)c2ccccc2N(C)C1c1cccs1 (configuration not stated) | -0.7 | 10.9 | i | 3.4 | -2.0
CC(=O)c1ccc(NC(=O)CSc2nnc(-c3ccco3)c(-c3ccco3)n2)cc1 | -2.9 | 22.9* | i | 12.4 | 1.9
CC(=O)Nc1ccc(CN(C)CC2CCCN(CCc3cccc(C(F)(F)F)c3)C2)cc1 (configuration not stated) | 43.8 | 4.6 | i | -7.0 | -3.0
COc1ccc(-c2nc3ccccc3c(=O)n2N)cc1 | 0.3 | -3.8 | i | 0.1 | -2.1
COc1ccc(CO/N=C/c2c(C)[nH]c(=O)[nH]c2=O)cc1 | 2.2 | 1.1 | i | 0.2 | 72.1*
NC(=O)c1ccccc1N/C=C/C(=O)c1ccc(Cl)cc1 | -1.8 | 2.0 | i | -2.2 | 40.9
COc1nn(CC(=O)N2N=C(C)CC2(O)C(F)(F)F)cc1[N+](=O)[O-] (configuration not stated) | -0.6 | -2.4 | i | -4.5 | -0.3
COc1ccc(-n2c(=O)[nH]cc(C(=O)N3CCCc4ccccc43)c2=O)cc1 | 1.3 | 6.4 | i | 2.4 | -0.5
CN1OC[C@@H]2CN[C@H](c3cccc(Oc4ccccc4)c3)C[C@@H]21 | 10.2 | 4.5 | · | · | ·
COC(=O)c1ccc(NC(=O)C2CCN(C(=O)c3cc(OC)c(OC)c(OC)c3)CC2)cc1 | 7.2 | -6.6 | · | 16.4 | ·
O=C1c2ccccc2C(=O)N1CCCc1cn(C[C@H]2CC[C@@H]([C@@H]3CC[C@H](Cn4cc(CCCN5C(=O)c6ccccc6C5=O)nn4)O3)O2)nn1 | 66.8* | 7.4 | i | -0.5 | -3.7
COc1cccc(OCc2ccc(Cl)cc2)c1C#N | -8.4 | -9.5 | i | -10.0 | 0.8
CN(C)c1ccc(NC(=O)C2C3C=CC(C3)C2C(=O)O)cc1 (configuration not stated) | -61.9 | -3.8 | i | 54.9* | -7.6
CC(C)C(=O)N(c1ccc2oc(=O)sc2c1)S(=O)(=O)c1ccccc1 | -0.5 | 7.8 | i | -4.3 | -15.3
Cc1cc(S(=O)(=O)c2ccc([N+](=O)[O-])cn2)ccc1Br | 17.2 | 16.2 | i | · | -7.2
O=C(NNC(=O)c1ccc(O)c(Cl)c1)c1cccc(S(=O)(=O)N2CCOCC2)c1 | 2.0 | 2.9 | + | · | -18.4
COc1cccc(NC(=O)Cn2c(-c3cncs3)nc3ccccc32)c1 | -0.6 | 4.7 | i | 1.0 | 12.8
Cc1ccccc1N=C1Nc2ccccc2N[C@]12C[C@H]1CCC(=O)N3CC[C@@H](C2)[C@@H]13 | 57.6* | 2.3 | · | · | ·
O=C1CCC(=O)N1c1cccc(OS(=O)(=O)c2ccccc2)c1 | -2.6 | 2.2 | i | 35.7* | 9.4
